In the supplement of paper PMC6555819:

Assays:
Experiment in all cases: PBM binding z-score (relative to random genomic background probes); higher = stronger binding; sequences stand for … in GC…GCGATTGACAGCGTAGAATGAAGG
[1] = system: FXR:RXRa (NR concentration 270 nM, RXRa partner concentration 90 nM)
Procedure, shortened: (§1)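 Probes were double-stranded and carried 34-nt variable regions with direct-repeat seeds, single-nucleotide variants, half-site ablations and random human genomic background sequences, printed on custom Agilent 4×180K protein-binding microarrays. Arrays were incubated 1 h with ligand-free nuclear receptor dimers in PBS pH 7.4, 2% milk, 0.02% Triton X-100, 1 mM DTT, 0.2 mg/mL BSA and 0.4 mg/ml salmon testes DNA. Antibodies against each partner (one per run) detected binding, and scanned fluorescence was regression-normalized. Binding z-scores use the random background probes as reference.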

[2] = system: LXRa:RXRa (NR concentration 270 nM, RXRa partner concentration 90 nM)
Procedure, shortened: as §1

[3] = system: LXRa homodimer (NR concentration 270 nM)
Procedure, shortened: as §1

[4] = system: LXRb:RXRa (NR concentration 270 nM, RXRa partner concentration 90 nM)
Procedure, shortened: as §1

[5] = system: LXRb homodimer (NR concentration 270 nM)
Procedure, shortened: as §1

[6] = system: PPARa:RXRa (NR concentration 270 nM, RXRa partner concentration 90 nM)
Procedure, shortened: as §1

[7] = system: PPARg:RXRa (NR concentration 180 nM, RXRa partner concentration 90 nM)
Procedure, shortened: as §1

[8] = system: PPARg:RXRa 270nM:90nM, anti-RXR (NR concentration 270 nM, RXRa partner concentration 90 nM)
Procedure, shortened: as §1

[9] = system: PPARg:RXRa 30nM:10nM, anti-RXR (NR concentration 30 nM, RXRa partner concentration 10 nM)
Procedure, shortened: as §1

[10] = system: PPARg:RXRa 90nM:30nM, anti-RXR (NR concentration 90 nM, RXRa partner concentration 30 nM)
Procedure, shortened: as §1

[11] = system: PPARg:RXRa DBDmut IVT, anti-RXR (DBD mutation: RXRa K156A/R161A, NR concentration 270 nM, RXRa partner concentration 90 nM)
Procedure, shortened: as §1

[12] = system: PPARg:RXRa IVT, anti-PPARg (NR concentration 270 nM, RXRa partner concentration 90 nM)
Procedure, shortened: as §1

[13] = system: PPARg DBDmut:RXRa IVT, anti-PPARg (DBD mutation: PPARg1 K132A/R137A, NR concentration 270 nM, RXRa partner concentration 90 nM)
Procedure, shortened: as §1

[14] = system: PPARg DBDmut IVT, anti-PPARg (DBD mutation: PPARg1 K132A/R137A, NR concentration 270 nM)
Procedure, shortened: as §1

[15] = system: PPARg homodimer (NR concentration 180 nM)
Procedure, shortened: as §1

[16] = system: PXR:RXRa (NR concentration 270 nM, RXRa partner concentration 90 nM)
Procedure, shortened: as §1

[17] = system: PXR homodimer (NR concentration 270 nM)
Procedure, shortened: as §1

[18] = system: RARa:RXR (NR concentration 270 nM, RXRa partner concentration 90 nM)
Procedure, shortened: as §1

[19] = system: RARa homodimer (NR concentration 270 nM)
Procedure, shortened: as §1

[20] = system: RARb:RXRa (NR concentration 270 nM, RXRa partner concentration 90 nM)
Procedure, shortened: as §1

Sequence	PBM binding z-score [1]	PBM binding z-score [2]	PBM binding z-score [3]	PBM binding z-score [4]	PBM binding z-score [5]	PBM binding z-score [6]	PBM binding z-score [7]	PBM binding z-score [8]	PBM binding z-score [9]	PBM binding z-score [10]	PBM binding z-score [11]	PBM binding z-score [12]	PBM binding z-score [13]	PBM binding z-score [14]	PBM binding z-score [15]	PBM binding z-score [16]	PBM binding z-score [17]	PBM binding z-score [18]	PBM binding z-score [19]	PBM binding z-score [20]
AGAACGAGGGCAATGAGTTGAGAGCACGGGTGGC	0.342	-0.0458	-0.343	-0.251	-0.332	1.42	1.39	1.17	-0.064	0.763	2.9	2.73	0.608	-0.139	0.0206	1.04	1.92	0.292	-0.276	2.05
GATACAGGGTCAGCTAGAGTCCAGAGTATGGAAA	4.63	2.73	-0.197	2.46	-0.266	4.62	3.75	3.12	0.896	1.87	1.24	2.05	0.791	0.0344	1.83	4.14	-0.0221	4.01	0.0956	3.84
CGTCCACGGTCAGCAGGTCAGTGAAAGCGACGTG	0.822	0.439	-0.291	-0.097	-0.966	1.08	0.155	0.415	-0.695	-0.328	0.719	0.748	-0.923	-1.32	0.382	0.0662	-0.459	0.943	-0.66	3.25
AGAATGAGGTTATACGTAGACCAGGGAAGAAAGT	2.15	1.62	-0.0461	1.41	-0.0466	3.11	1.74	1.98	0.485	1.29	4.22	2.41	0.544	0.658	0.197	0.906	0.447	1.48	0.232	1.43
TCTTGTAGATCAATAGAGGTTAAAAAAGTGCGCT	0.88	4.42	1.13	2.5	0.00759	2.06	0.202	1.65	2.75	2.06	1.82	1.24	0.792	0.476	0.579	2.56	0.23	1.79	0.767	0.762
TCTATTAGTTGACGGGCAACCGACGAGTCCGTTT	0.51	0.776	0.073	0.407	0.493	0.565	0.00282	1.62	3.47	2.48	2.04	0.118	0.163	0.317	0.156	0.38	0.151	0.201	0.109	0.613
CCTCGGAGGACAACAGGAGGTCAGCGCTGCCAGA	1.63	2.48	1.84	1.66	-0.537	2.37	0.445	0.734	-0.791	0.307	0.165	0.649	-1.42	-1.72	2.38	2.56	0.451	2.71	0.815	3.27
